As usually defined, the AC50 is the concentration at which the activity in the assay is half-maximal.

Each structure is given as a SMILES string. Values joined by “and” are separate entries in the source; they are usually repeats but may differ in a detail not shown here. Equal entries are not always repeated. The source holds several records for some structures; these can differ, active in one and inactive in another. Active and inactive are the calls of the source. How the source made its calls: active means hit-call score of the fitted dose curve at least 0.9, where 1 is the maximum; inactive means score below 0.9.

Sequence of Paired box protein Pax-6 (Homo sapiens) (P26367 whole entry, looked up): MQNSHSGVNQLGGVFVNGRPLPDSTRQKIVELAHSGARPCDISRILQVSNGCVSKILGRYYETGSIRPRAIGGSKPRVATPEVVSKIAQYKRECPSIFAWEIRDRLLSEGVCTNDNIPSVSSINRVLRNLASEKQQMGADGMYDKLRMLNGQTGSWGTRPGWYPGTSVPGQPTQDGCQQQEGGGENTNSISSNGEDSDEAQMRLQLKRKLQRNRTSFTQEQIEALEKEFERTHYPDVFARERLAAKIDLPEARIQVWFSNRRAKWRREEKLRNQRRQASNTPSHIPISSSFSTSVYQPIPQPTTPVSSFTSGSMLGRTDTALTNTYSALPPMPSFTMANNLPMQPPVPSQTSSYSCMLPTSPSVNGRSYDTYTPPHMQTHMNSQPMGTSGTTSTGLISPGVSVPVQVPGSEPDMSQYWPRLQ

Test system in the first assay: not listed separately
The assay can be described thus: ATG_MRE_CIS: Attagene CIS-FACTORIAL HepG2 Assay for human Metal Responsive Element (MRE) (AID 2282954). Particulars: HepG2 MRE cis-reporter transcription, Attagene multiplex; actives raise or lower the signal. The method in brief: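 Readout: capillary electrophoresis of 6-FAM-labelled, HpaI-digested RT-PCR reporter products. System: HepG2 cells carrying transient multiplexed cis reporters, dosed 24 h. Analysis: bidirectional fit, DMSO baseline.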
Take `CCCCc1ccc(O)cc1`: the call was inactive.

For `COCCOCCO`, the outcome was inactive.

Regarding `[N-]=[N+]=[N-]`, the result was inactive.

With `ClC(Cl)c1ccccc1`, the molecule was classed as inactive.

Take `Nc1ccc(Sc2ccc(N)cc2)cc1`: the AC50 was 77.3 µM (active).

Regarding `CCCN(CCC)c1c([N+](=O)[O-])cc(C(C)C)cc1[N+](=O)[O-]`, the result was inactive.

As for `CC1=C(C(=O)Nc2ccccc2)S(=O)(=O)CCO1`, the AC50 was 9.73 µM (active).

On to `CC(Cc1ccc(OCC(=O)O)cc1)NCC(O)c1csc(C(F)(F)F)n1` (configuration not stated), for which the outcome was inactive.

As for `NNC(N)=S`, the outcome was inactive.

For `c1cc2c3c(cccc3c1)CC2`, the call was inactive.

On to `c1ccc2c(c1)Nc1ccccc1S2`, for which the call was inactive.

With `Cc1ccc([N+](=O)[O-])cc1C`, the outcome was inactive.

With `CC(C)(C)c1ccc(O)cc1`, the AC50 was 164 µM (active).

Test system in a further assay: not listed separately
As to the kind of experiment: ATG_PBREM_CIS: Attagene CIS-FACTORIAL HepG2 Assay for human Phenobarbital-responsive Enhancer Module (PBREM) (AID 2282955). Particulars: HepG2 PBREM cis-reporter, Attagene multiplexed transcription; actives raise or lower the signal. The essentials:
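HepG2, transient MRTU transfection, 24 h dosing; RNA → oligo(dT) RT → PCR → 6-FAM extension → HpaI → CE. Bidirectional fit vs DMSO.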
With `ClC(Cl)(Cl)c1ccccc1`, the result was inactive.

Turning to `CCOP(=S)(Oc1ccc([N+](=O)[O-])cc1)c1ccccc1` (configuration not stated), the result was inactive.

With `CCCCN(CCCC)SN(C)C(=O)Oc1cccc2c1OC(C)(C)C2`, the result was inactive.

Consider `Nc1ccc2ccccc2c1`, for which the result was inactive.

On to `O=C(O)C1C(C(=O)O)C2(Cl)C(Cl)=C(Cl)C1(Cl)C2(Cl)Cl` (configuration not stated), for which the result was inactive.

With `Cc1cccc(N)c1`, the result was inactive.

Consider `CCCCOCCOP(=O)(OCCOCCCC)OCCOCCCC`, for which the result was inactive.

Turning to `CN(C)C(=O)Cl`, the outcome was inactive.

As for `CCOS(=O)(=O)OCC`, the outcome was inactive.

Regarding `CSC(C)(C)C=NO`, the outcome was inactive.

Regarding `CCCCCCCc1ccc(O)cc1`, the result was inactive.

`Nc1cc2c3c(c1)C(c1ccccc1)=N[C@@H](NC(=O)c1cccnc1)C(=O)N3CC2`: the concentration at half-maximal activity (AC50) was 41.9 µM (active).

In the case of `Nc1ccc(Cl)cc1`, the outcome was inactive.

Consider `CCOP(=S)(OCC)SCS(=O)(=O)CC`, for which the result was inactive.

As to `CCOC(=O)c1ccccc1C(=O)OCC`, the outcome was inactive.

For the molecule `CCC1(c2ccccc2)C(=O)N=C(O)NC1=O` (configuration not stated), the result was inactive.

Consider `O=C(CBr)OCc1ccccc1`, for which the result was inactive.

Take `Cc1ccc(O)cc1C`: the result was inactive.

In the case of `c1ccc(OP(Oc2ccccc2)Oc2ccccc2)cc1`, the result was inactive.

Regarding `CCCCc1ccc(O)cc1`, the outcome was inactive.

As to `COCCOCCO`, the result was inactive.

For `[N-]=[N+]=[N-]`, the result was inactive.

`ClC(Cl)c1ccccc1`: the outcome was inactive.

For the molecule `Nc1ccc(Sc2ccc(N)cc2)cc1`, the AC50 is 100 µM (active).

Take `CCCN(CCC)c1c([N+](=O)[O-])cc(C(C)C)cc1[N+](=O)[O-]`: the outcome was inactive.

As to `CC1=C(C(=O)Nc2ccccc2)S(=O)(=O)CCO1`, the result was inactive.

Regarding `CC(Cc1ccc(OCC(=O)O)cc1)NCC(O)c1csc(C(F)(F)F)n1` (configuration not stated), the result was inactive.

For the molecule `NNC(N)=S`, the result was inactive.

Consider `c1cc2c3c(cccc3c1)CC2`, for which the outcome was inactive.

In the case of `c1ccc2c(c1)Nc1ccccc1S2`, the outcome was inactive.

Regarding `Cc1ccc([N+](=O)[O-])cc1C`, the result was inactive.

For a further assay, the target named is Paired box protein Pax-6 (Homo sapiens) (UniProt P26367). The assay can be described thus: ATG_Pax6_CIS: Attagene CIS-FACTORIAL HepG2 Assay for human Paired Box 6 (PAX6) (AID 2282956). Particulars: HepG2 CIS-FACTORIAL PAX6 reporter transcription, RNA readout; actives raise or lower the signal. The method in brief:
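DMSO-referenced bidirectional fits of reporter mRNA fluorescence; HepG2 with transient cis-promoter MRTUs, 24 h post-dose, RT-PCR plus capillary electrophoresis detection.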
As for `CCCCN(CCCC)SN(C)C(=O)Oc1cccc2c1OC(C)(C)C2`, the molecule was classed as inactive.

As to `Nc1ccc2ccccc2c1`, the call was inactive.

For `O=C(O)C1C(C(=O)O)C2(Cl)C(Cl)=C(Cl)C1(Cl)C2(Cl)Cl` (configuration not stated), the call was inactive.

Regarding `Cc1cccc(N)c1`, the molecule was classed as inactive.

Take `O=C(O)C(Cl)Cl`: the outcome was inactive.

For `CCOS(=O)(=O)OCC`, the molecule was classed as inactive.

As for `OCC1CO1` (configuration not stated), the molecule was called inactive.

With `CCCCN(CCCC)N=O`, the call was inactive.

For the molecule `CCCCCCCc1ccc(O)cc1`, the result was inactive.

As for `CCN(CC)c1ccccc1`, the molecule was classed as inactive.

Consider `Nc1cc2c3c(c1)C(c1ccccc1)=N[C@@H](NC(=O)c1cccnc1)C(=O)N3CC2`, for which the molecule was called inactive.

Take `O=C(O)CF`: the molecule was classed as inactive.

For `CC(Cl)(Cl)C(=O)O`, the molecule was classed as inactive.

Consider `CCOC(=O)c1ccccc1C(=O)OCC`, for which the molecule was classed as inactive.

For the molecule `CCC1(c2ccccc2)C(=O)N=C(O)NC1=O` (configuration not stated), the molecule was classed as inactive.

In the case of `c1ccc(OP(Oc2ccccc2)Oc2ccccc2)cc1`, the result was inactive.

As to `O=[N+]([O-])c1ccccc1`, the result was inactive.

As for `COCCOCCO`, the outcome was inactive.

In the case of `[N-]=[N+]=[N-]`, the call was inactive.

Consider `c1cc2c3c(cccc3c1)CC2`, for which the molecule was classed as inactive.

Regarding `Cc1ccc([N+](=O)[O-])cc1C`, the outcome was inactive.

On to `CC(C)(C)c1ccc(O)cc1`, for which the half-maximal activity concentration (AC50) is 174 µM (active).

Test system in the next assay: not listed separately
The assay can be described thus: ATG_PXRE_CIS: Attagene CIS-FACTORIAL HepG2 Assay for human Pregnane X Receptor Element (PXRE) (AID 2282957). Particulars: HepG2 Attagene CIS-FACTORIAL PXRE reporter, mRNA; actives raise or lower the signal. The essentials: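 Using HepG2 transfected with multiple reporter transcription units, endogenous factor-driven transcription was scored as reporter mRNA after 24 h exposure.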
In the case of `ClC(Cl)(Cl)c1ccccc1`, the concentration at half-maximal activity (AC50) was 62.9 µM (active).

As to `CCOP(=S)(Oc1ccc([N+](=O)[O-])cc1)c1ccccc1` (configuration not stated), the AC50 was 1.22 µM (active).

For the molecule `CCCCN(CCCC)SN(C)C(=O)Oc1cccc2c1OC(C)(C)C2`, the AC50 is 8.93 µM (active).

With `Nc1ccc2ccccc2c1`, the outcome was inactive.

On to `O=C(O)C1C(C(=O)O)C2(Cl)C(Cl)=C(Cl)C1(Cl)C2(Cl)Cl` (configuration not stated), for which the molecule was classed as inactive.

Regarding `Cc1cccc(N)c1`, the call was inactive.

Take `CCCCOCCOP(=O)(OCCOCCCC)OCCOCCCC`: the AC50 is 1.04 µM (active) and 62.9 µM (active).

In the case of `CN(C)C(=O)Cl`, the result was inactive.

In the case of `O=C(O)C(Cl)Cl`, the outcome was inactive.

As to `CCOS(=O)(=O)OCC`, the molecule was called inactive.

Turning to `OCC1CO1` (configuration not stated), the molecule was classed as inactive.

As to `CCCCN(CCCC)N=O`, the concentration at half-maximal activity (AC50) is 42.7 µM (active).

Regarding `CSC(C)(C)C=NO`, the molecule was called inactive.

As for `CCCCCCCc1ccc(O)cc1`, the AC50 was 8.05 µM (active) and 14.2 µM (active) and 16.6 µM (active); the molecule was classed as inactive.

For the molecule `CCN(CC)c1ccccc1`, the molecule was classed as inactive.

In the case of `Nc1cc2c3c(c1)C(c1ccccc1)=N[C@@H](NC(=O)c1cccnc1)C(=O)N3CC2`, the AC50 was 26.5 µM (active).

On to `O=C(O)CF`, for which the concentration at half-maximal activity (AC50) was 100 µM (active) and the outcome was inactive.

Regarding `Nc1ccc(Cl)cc1`, the molecule was called inactive.

As to `CC(Cl)(Cl)C(=O)O`, the molecule was called inactive.

As for `CCOP(=S)(OCC)SCS(=O)(=O)CC`, the half-maximal activity concentration (AC50) is 11.3 µM (active).

On to `CCOC(=O)c1ccccc1C(=O)OCC`, for which the call was inactive.

On to `CCC1(c2ccccc2)C(=O)N=C(O)NC1=O` (configuration not stated), for which the concentration at half-maximal activity (AC50) was 100 µM (active).

Regarding `O=C(CBr)OCc1ccccc1`, the molecule was classed as inactive.

In the case of `Cc1ccc(O)cc1C`, the result was inactive.

Consider `c1ccc(OP(Oc2ccccc2)Oc2ccccc2)cc1`, for which the AC50 was 39.7 µM (active).

As for `O=[N+]([O-])c1ccccc1`, the result was inactive.

In the case of `CCCCc1ccc(O)cc1`, the outcome was inactive.

Regarding `COCCOCCO`, the molecule was classed as inactive.

As for `[N-]=[N+]=[N-]`, the result was inactive.

Consider `ClC(Cl)c1ccccc1`, for which the call was inactive.

`Nc1ccc(Sc2ccc(N)cc2)cc1`: the half-maximal activity concentration (AC50) is 41.2 µM (active).

For the molecule `CCCN(CCC)c1c([N+](=O)[O-])cc(C(C)C)cc1[N+](=O)[O-]`, the AC50 was 1.08 µM (active).

With `CC1=C(C(=O)Nc2ccccc2)S(=O)(=O)CCO1`, the AC50 is 5.02 µM (active).

As to `CC(Cc1ccc(OCC(=O)O)cc1)NCC(O)c1csc(C(F)(F)F)n1` (configuration not stated), the result was inactive.

Turning to `NNC(N)=S`, the call was inactive.

As for `c1cc2c3c(cccc3c1)CC2`, the molecule was classed as inactive.

As for `c1ccc2c(c1)Nc1ccccc1S2`, the half-maximal activity concentration (AC50) is 17.1 µM (active).

With `Cc1ccc([N+](=O)[O-])cc1C`, the molecule was called inactive.

In the case of `CC(C)(C)c1ccc(O)cc1`, the concentration at half-maximal activity (AC50) was 26 µM (active).

The values are drawn from PubChem BioAssay (EPA / NIEHS).
